The target of assay [1] is Cytochrome P450 2D6 (Homo sapiens) (UniProt P10635). Description: qHTS for inhibitors of CYP2D6 against the NCATS DSHEA and TCM libraries (AID 1919972; active = well fitted curve in the direction sought with a large enough effect; an effect the other way counts as inactive or inconclusive; note: % is set by controls: 0 for no effect and ±100 for the full control effect). To be noted: CYP2D6 enzymatic inhibition, luminescence qHTS; series mostly up to 18.8 µM. The essentials: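 CYP2D6 enzyme with pro-luciferin substrate in manufacturer buffer (typically 100 mM KPO4), preincubated 15 min RT with substances (most at 19.5 nM upward); NADPH regeneration system (1x) started 30–45 min RT reaction; P450-Glo luminescence read after 30 min; quinidine as intraplate control.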
Chain of Cytochrome P450 2D6 (Homo sapiens) (P10635 whole entry, looked up): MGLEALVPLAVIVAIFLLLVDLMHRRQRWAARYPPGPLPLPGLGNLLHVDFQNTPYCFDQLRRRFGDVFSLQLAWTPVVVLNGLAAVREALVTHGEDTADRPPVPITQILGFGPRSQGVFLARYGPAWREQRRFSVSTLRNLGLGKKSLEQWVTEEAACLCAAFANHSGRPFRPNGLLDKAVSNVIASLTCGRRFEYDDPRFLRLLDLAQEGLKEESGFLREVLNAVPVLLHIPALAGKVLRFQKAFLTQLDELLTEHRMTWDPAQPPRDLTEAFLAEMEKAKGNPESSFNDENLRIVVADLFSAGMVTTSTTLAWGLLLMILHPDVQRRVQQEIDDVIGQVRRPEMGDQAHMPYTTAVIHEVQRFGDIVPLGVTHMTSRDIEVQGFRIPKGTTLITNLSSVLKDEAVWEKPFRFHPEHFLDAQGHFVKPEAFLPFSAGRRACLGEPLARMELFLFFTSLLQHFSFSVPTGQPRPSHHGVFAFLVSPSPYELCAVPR
For orientation: qHTS replaces the single test concentration by a dilution series.

Assay [2] addresses Cytochrome P450 2C19 (Homo sapiens) (UniProt P33261). Nature of the assay: qHTS for inhibitors of CYP2C19 against the NCATS DSHEA and TCM libraries (AID 1919974; active = well fitted curve in the direction sought with a large enough effect; an effect the other way counts as inactive or inconclusive;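 note: luminescence from luciferin released by CYP2C19 oxidation of a pro-luciferin substrate; potency is the fitted concentration of half-maximal effect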). To be noted: CYP2C19 enzyme inhibition, luminescence qHTS; series mostly up to 18.8 µM. The essentials:
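Each CYP isoform and its pro-luciferin substrate, at isoform-specific final concentrations, were preincubated 15 min at RT with substances. NADPH regeneration solution (1x) started a 30-45 min reaction, and P450-Glo luminescence was read.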

Assay [3] is described as follows: KB-3-1 P-gp reporter qHTS against the NCATS DSHEA and TCM libraries (AID 1919975; active = well fitted curve in the direction sought with a large enough effect; an effect the other way counts as inactive or inconclusive; note: 0% is about no effect). To be noted: KB-3-1 parental cells, CellTiter-Glo luminescence viability, 72 h; series mostly up to 14.4 µM. Summed up: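 Parental KB-3-1 cells, 500 cells/well, in DMEM with 10% FBS, exposed 72 h at 37 C to compounds in concentration-response. Viability read by CellTiter-Glo luminescence after 30 min at room temperature.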

Assay [4] addresses Cytochrome P450 1A2 (Homo sapiens) (UniProt P05177). Nature of the assay: qHTS for inhibitors of CYPIA2 against the NCATS DSHEA and TCM libraries (AID 1919976; active = well fitted curve in the direction sought with a large enough effect; an effect the other way counts as inactive or inconclusive; note: potency is the fitted concentration of half-maximal effect). To be noted: recombinant CYP1A2 enzyme activity, luminescence; series mostly up to 20.3 µM. The essentials:
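Reaction started with 1x NADPH regeneration solution and run 30-45 min, room temperature, protected from light, after compounds sat 15 min with CYP1A2 and pro-luciferin substrate. P450-Glo detection gave luminescence; furafylline served as control.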

Assay [5] is described as follows: qHTS Counterscreen for compound interference against the NCATS DSHEA and TCM libraries (AID 1919978; active = well fitted curve in the direction sought with a large enough effect; an effect the other way counts as inactive or inconclusive;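 note: compounds preincubated with 1 µM D-luciferin or buffer before detection reagent; % of control where 0% means no effect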). The following applies: firefly luciferase detection reagent interference, luminescence. The essentials:
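Firefly luciferase detection reagent was added after compounds (19.5 nM–39.8 uM final) had been incubated 15 min at room temperature with 1 uM D-luciferin or with 100 mM phosphate buffer alone. Luminescence was read after 30 min at room temperature.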

A short description of assay [6]: Dual reporter qHTS for agonist of Pregnane X Receptor (hPXR) against the NCATS DSHEA and TCM libraries: Fluorescence readout (AID 1920058; active = well fitted curve in the direction sought with a large enough effect; an effect the other way counts as inactive or inconclusive; note: 0% is about no effect). The following applies: PXR dual reporter cells; series mostly up to 22 µM. The essentials: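 Viability readout (CellTiter-Fluor, 405/540 nm, 1 h) from agonist-mode PXR dual reporter in hPXR-Luc HepG2 cells. Substances ~24 h, 37 °C, 5% CO2; rifampicin reference, tetraoctyl ammonium bromide cytotoxic control.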

For assay [7], the target named is Nuclear receptor subfamily 1 group I member 2 (Homo sapiens) (UniProt O75469). Nature of the assay: Dual reporter qHTS for agonist of Pregnane X Receptor (hPXR) against the NCATS DSHEA and TCM libraries: Luminescence readout (AID 1920059; active = well fitted curve in the direction sought with a large enough effect; an effect the other way counts as inactive or inconclusive; note: 0% is about no effect). To be noted: hPXR dual reporter cells, luciferase luminescence agonist; series mostly up to 22 µM. Summed up:
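hPXR-LucHepG2 cells in phenol red-free DMEM with 5% charcoal-stripped FBS, 2000 cells/well, attached 5 h, then exposed 24 h at 37C to compounds; rifampicin as positive agonist control (2.8 nM–92 uM). Luciferase luminescence read.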

Assay [8] has the same target. Description: Dual reporter qHTS for antagonist of Pregnane X Receptor (hPXR) against the NCATS DSHEA and TCM libraries: Luminescence Readout (AID 1920060; active = well fitted curve in the direction sought with a large enough effect; an effect the other way counts as inactive or inconclusive; note: 0% is about no effect). To be noted: hPXR dual reporter cells, luciferase luminescence, antagonist mode; series mostly up to 22 µM. Summed up: (§1)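 hPXR-Luc HepG2 cells exposed 24 h at 37 C to compounds with 2 uM rifampicin in antagonist mode; luciferase luminescence measured by ONE-Glo, with CellTiter-Fluor viability read beforehand.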

Assay [9] in a line: Dual reporter qHTS for antagonist of Pregnane X Receptor (hPXR) against the NCATS DSHEA and TCM libraries: Fluorescence Readout (AID 1920061; active = well fitted curve in the direction sought with a large enough effect; an effect the other way counts as inactive or inconclusive; note: 0% is about no effect). To be noted: PXR dual reporter cells, antagonist mode; series mostly up to 22 µM. The essentials:
as §1

Assay [10] can be described thus: qHTS drug screen for cell cycle checkpoint inhibitors in PARPi-resistant BRCA-mutant ovarian cancer cell lines. (AID 1963452). Note: potency is the fitted concentration of half-maximal effect. To be noted: PEO1/OlaR viability, CellTiter-Glo luminescence, 96 h; for Z-AUC: stronger effect = lower value. The essentials: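 PEO1, PEO4 and PEO1/OlaR ovarian cancer cells, 600 per well, exposed 96 h at 37C to a dilution series. Viability read by CellTiter-Glo luminescence, normalized to DMSO and empty wells; activity summarized as Z-AUC.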

Setting [11] is: measured here: PEO1 parental Z-AUC.

“And” between values parts separate entries of the source, which are not always exact repeats. Identical values can stand only once. Results filed as inconclusive are left out. The source made the active and inactive calls. Unless noted, calls come from the whole dose curve.

Chain of Nuclear receptor subfamily 1 group I member 2 (Homo sapiens) (O75469 whole entry, looked up): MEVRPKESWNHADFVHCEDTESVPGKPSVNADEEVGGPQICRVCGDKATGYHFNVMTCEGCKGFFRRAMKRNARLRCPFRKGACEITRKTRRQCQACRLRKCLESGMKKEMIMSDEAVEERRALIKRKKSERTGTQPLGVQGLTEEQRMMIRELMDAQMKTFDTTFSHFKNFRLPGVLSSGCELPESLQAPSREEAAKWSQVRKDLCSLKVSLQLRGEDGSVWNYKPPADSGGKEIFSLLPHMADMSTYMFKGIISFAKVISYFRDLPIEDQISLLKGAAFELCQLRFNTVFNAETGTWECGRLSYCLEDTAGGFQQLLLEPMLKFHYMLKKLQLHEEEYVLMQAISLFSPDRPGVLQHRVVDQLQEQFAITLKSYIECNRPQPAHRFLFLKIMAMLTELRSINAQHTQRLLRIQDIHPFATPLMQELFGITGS
Chain of Cytochrome P450 2C19 (Homo sapiens) (P33261 whole entry, looked up, canonical isoform): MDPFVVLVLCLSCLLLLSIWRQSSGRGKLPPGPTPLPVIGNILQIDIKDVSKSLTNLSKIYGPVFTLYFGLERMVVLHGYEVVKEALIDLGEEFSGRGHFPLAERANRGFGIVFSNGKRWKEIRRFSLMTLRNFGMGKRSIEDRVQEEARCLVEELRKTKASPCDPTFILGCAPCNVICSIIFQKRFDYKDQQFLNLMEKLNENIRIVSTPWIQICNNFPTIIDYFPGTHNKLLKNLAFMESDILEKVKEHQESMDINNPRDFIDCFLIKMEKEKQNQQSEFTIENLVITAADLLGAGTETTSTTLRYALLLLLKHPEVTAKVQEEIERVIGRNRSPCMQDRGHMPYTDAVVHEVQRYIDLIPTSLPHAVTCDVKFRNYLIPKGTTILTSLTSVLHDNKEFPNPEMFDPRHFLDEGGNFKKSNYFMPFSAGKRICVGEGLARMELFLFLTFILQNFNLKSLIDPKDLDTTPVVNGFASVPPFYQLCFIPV
Chain of Cytochrome P450 1A2 (Homo sapiens) (P05177 whole entry, looked up): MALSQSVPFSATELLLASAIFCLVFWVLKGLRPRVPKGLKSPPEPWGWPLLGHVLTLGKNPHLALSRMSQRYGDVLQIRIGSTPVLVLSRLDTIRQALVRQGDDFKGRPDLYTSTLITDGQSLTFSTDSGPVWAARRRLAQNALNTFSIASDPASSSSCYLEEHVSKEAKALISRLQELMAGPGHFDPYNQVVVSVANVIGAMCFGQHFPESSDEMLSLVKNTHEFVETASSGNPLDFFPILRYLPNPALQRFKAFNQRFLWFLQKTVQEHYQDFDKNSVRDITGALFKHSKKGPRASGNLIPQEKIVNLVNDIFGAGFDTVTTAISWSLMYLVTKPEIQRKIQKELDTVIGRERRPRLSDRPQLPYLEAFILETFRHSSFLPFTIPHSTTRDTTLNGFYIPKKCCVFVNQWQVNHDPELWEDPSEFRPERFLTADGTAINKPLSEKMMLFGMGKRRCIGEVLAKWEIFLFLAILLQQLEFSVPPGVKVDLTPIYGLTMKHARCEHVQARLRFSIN

As for `C[C@@]12CC[C@@H]3[C@@](CC[C@H]4[C@@]3(C)CCC[C@@]4(C)C(=O)O)(CC1=O)C2`, the outcome in [1], in assay [3], in assay [6], in assay [7], in assay [8] and in assay [9] was inactive. In addition, in [2], the Potency is 14100 nM (active). Also, the Potency entry in assay [4] was “inactive”. Also, the max response in [5] is 0.713% (inactive).

As to `CNCc1ccc(-c2cc(-c3nc(-c4ccc(S(=O)(=O)C(C)C)cc4)cnc3N)on2)cc1`, the Z-AUC in assay [10] is 0.146 (inactive); in assay [10] (setting [11]), 0.477; in assay [10] (measured here: PEO4 Z-AUC), 0.605.

Take `COc1ccc(N(C)c2nc(C)nc3ccccc23)cc1`: in [10], the Potency is 3.9 nM (active). The figures for the Z-AUC in [10] (setting [11]) and in [10] (measured here: PEO4 Z-AUC) were -2.78 and -2.81, respectively.

Take `Nc1nccn2c(C3CCC(C(=O)O)CC3)nc(-c3cc4cccc(Cl)c4[nH]3)c12` (stereo unspecified): the results for the Z-AUC in assay [10], in [10] (setting [11]) and in [10] (measured here: PEO4 Z-AUC) were -0.361 (inactive), -0.773 and -1.14, respectively.

Consider `CC(C)=CCC(O)/C(C)=C/CO[C@@H]1O[C@H](CO)[C@@H](O)[C@H](O)[C@H]1O` (stereo partly specified), for which the compound was called inactive in [1], in [3], in assay [6], in [7], in assay [8] and in assay [9]. Also, the Potency in assay [2] is 2510 nM (active); in assay [4], 3550 nM (active). For the same compound, the max response in [5] was -4.77% (inactive).

As for `COc1cc2c(NC3CCN(CC4CCCCC4)CC3)nc(N3CCCN(C(C)C)CC3)nc2cc1OCCCN1CCCCC1`, the Z-AUC in assay [10] is 0.256 (inactive); in assay [10] (setting [11]), 0.301; in assay [10] (measured here: PEO4 Z-AUC) it was -0.248.

Take `Cc1c(NC(=O)c2cc(C(N)=O)nc3cc(F)ccc23)c(C(F)(F)F)nn1Cc1ccc(C#N)cc1`: the figures for the Z-AUC in assay [10], in assay [10] (setting [11]) and in [10] (measured here: PEO4 Z-AUC) were -2.01 (inactive), -1.49 and -1.92, respectively.

Turning to `CCOc1cc2ncc(C#N)c(Nc3ccc(F)c(Cl)c3)c2cc1NC(=O)/C=C/CN(C)C`, the Z-AUC was -0.44 (inactive) in assay [10], -0.362 in assay [10] (setting [11]) and -0.838 in assay [10] (measured here: PEO4 Z-AUC).

`CCO[C@@H]1OC(=O)C[C@@H]1NC(=O)[C@@H]1CCCN1C(=O)[C@@H](NC(=O)c1ccc(N)c(Cl)c1)C(C)(C)C`: the Z-AUC in assay [10] is 0.612 (inactive); in assay [10] (setting [11]), 0.457; in [10] (measured here: PEO4 Z-AUC) it was 0.143.

Regarding `CC(C)[C@@H](CS(=O)(=O)C(C)C)N1C(=O)[C@@](C)(CC(=O)O)C[C@H](c2cccc(Cl)c2)[C@H]1c1ccc(Cl)cc1`, the results for the Z-AUC in assay [10], in assay [10] (setting [11]) and in assay [10] (measured here: PEO4 Z-AUC) were 1.18 (inactive), 1.37 and 1.87, respectively.

As to `COc1cc(C(=O)NC2CCN(C)CC2)c(F)cc1Nc1ncc2c(n1)N(C1CCCC1)CC(F)(F)C(=O)N2C`, the Potency in assay [10] was 245 nM (active). For the same compound, the Z-AUC in assay [10] (setting [11]) is -2.61; in [10] (measured here: PEO4 Z-AUC), -2.16.

In the case of `CC(C)c1c2cc(-c3ccnc(NC4CCC(NC5CCOCC5)CC4)n3)ccc2nn1C` (stereo unspecified), the results for the Z-AUC in assay [10], in assay [10] (setting [11]) and in assay [10] (measured here: PEO4 Z-AUC) were -1.95 (inactive), -2.05 and -1.88, respectively.

As for `CCNCc1nc2c(N)nc3ccccc3c2n1CC(C)(C)O`, the Z-AUC in [10] is -0.12 (inactive); in [10] (setting [11]), 0.65; in assay [10] (measured here: PEO4 Z-AUC) it was 0.404.

For `COc1ncc(Nc2ncc([C@H](C)N3CCN(S(C)(=O)=O)CC3)cc2-c2nc(C)nc(N)n2)cc1F`, the Z-AUC in assay [10] is -0.261 (inactive); in [10] (setting [11]), -0.0225; in assay [10] (measured here: PEO4 Z-AUC) it was -0.164.

`CNC(=O)c1cccc(-c2ccc3c(N4CCOC[C@@H]4C)nc(N4CCOC[C@@H]4C)nc3n2)c1`: the Z-AUC is -1.02 (inactive) in assay [10], -0.895 in assay [10] (setting [11]) and -0.994 in assay [10] (measured here: PEO4 Z-AUC).

In the case of `CC(O)c1cc(C(=O)N[C@@H](C)Cn2ccc(-c3ccc(C#N)c(Cl)c3)n2)n[nH]1` (stereo partly specified), the Z-AUC in [10] was -0.266 (inactive); in assay [10] (setting [11]), -0.668; in assay [10] (measured here: PEO4 Z-AUC) it was -0.279.

Turning to `CC1=C(CO)C(=O)O[C@@H]([C@@H](C)[C@H]2CC[C@H]3[C@@H]4C[C@H]5O[C@]56[C@@H](O)C=CC(=O)[C@]6(C)[C@H]4CC[C@]23C)C1`, the Z-AUC in assay [10] was -1.4 (inactive); in assay [10] (setting [11]) it was -1.83; in assay [10] (measured here: PEO4 Z-AUC), -1.49.

As for `CNC(=O)c1cc(Oc2ccc3nc(N[C@@H]4CCCC[C@H]4O)sc3c2)ccn1`, the Z-AUC in assay [10] was -0.222 (inactive); in [10] (setting [11]) it was -0.612; in assay [10] (measured here: PEO4 Z-AUC), -0.476.

As for `FC(F)(F)c1ccc(Nc2nc(-c3c(C(F)(F)F)nc4ccccn34)cs2)cc1`, the Z-AUC in assay [10] was -2.12 (inactive); in [10] (setting [11]), -1.08; in assay [10] (measured here: PEO4 Z-AUC), -1.77.

As to `C[C@H]1[C@H](O)O[C@@H]2O[C@@]3(C)CC[C@H]4[C@H](C)CC[C@@H]1[C@@]24OO3`, the Z-AUC in assay [10] is 1.05 (inactive); in assay [10] (setting [11]), 0.808; in assay [10] (measured here: PEO4 Z-AUC), 1.02.

Turning to `Cc1cnc(Nc2ccc(F)cc2Cl)nc1-c1c[nH]c(C(=O)NC(CO)c2cccc(Cl)c2)c1` (stereo unspecified), the Z-AUC in assay [10] is -0.685 (inactive); in assay [10] (setting [11]), -0.607; in assay [10] (measured here: PEO4 Z-AUC), -0.952.

Turning to `CCCCNc1ncc2c(-c3ccc(F)cc3)nn(CC3CCC(N)CC3)c2n1` (stereo unspecified), the Z-AUC is -1.02 (inactive) in assay [10], -0.901 in assay [10] (setting [11]) and -1.35 in assay [10] (measured here: PEO4 Z-AUC).

Turning to `CCCCNc1ncc2c(-c3ccc(CN4CCN(C)CC4)cc3)cn(C3CCC(O)CC3)c2n1` (stereo unspecified), the Z-AUC in assay [10] is -1.53 (inactive) and -0.825 (inactive); in assay [10] (setting [11]), -1.06 and -0.682; in assay [10] (measured here: PEO4 Z-AUC), -1.13 and -0.785.

Regarding `Nc1ccc(/C=C/C(=O)NCc2cc3cc(-c4ccc(C(=O)N5CCC(F)(F)CC5)cc4)cc(-c4ccc(F)cc4)c3o2)cn1`, the Z-AUC in assay [10] was -0.388 (inactive); in [10] (setting [11]) it was -0.891; in [10] (measured here: PEO4 Z-AUC) it was -0.788.

As for `CCn1c(=O)c(-c2ccn[nH]2)cc2c(C)nc(N)nc21`, the Z-AUC in [10] was -0.643 (inactive); in assay [10] (setting [11]) it was -0.106; in assay [10] (measured here: PEO4 Z-AUC), -0.63.

For the compound `CN1CCN(C(=O)c2ccc3cc(CCNc4ncnc5ccc(C#N)cc45)ccc3c2)CC1`, the Z-AUC was -0.0214 (inactive) in assay [10], -0.289 in assay [10] (setting [11]) and -0.499 in [10] (measured here: PEO4 Z-AUC).

With `CCCCc1nc2cc(/C=C/C(=O)NO)ccc2n1CCN(CC)CC`, the results for the Z-AUC in assay [10], in assay [10] (setting [11]) and in [10] (measured here: PEO4 Z-AUC) were 0.0461 (inactive), -0.0677 and -0.293, respectively.

As to `COc1ccc(Cl)c(Nc2nc3ccccc3nc2NS(=O)(=O)c2cccc(NC(=O)C(C)(C)N)c2)c1`, the figures for the Z-AUC in [10], in [10] (setting [11]) and in assay [10] (measured here: PEO4 Z-AUC) were -0.00434 (inactive), 0.542 and 0.742, respectively.
